# Data reported in publication PMC7862700, “An all-to-all approach to the identification of sequence-specific readers for epigenetic DNA modifications on cytosine”.
# Experiments:
# Assay in all cases: DAPPL (digital affinity profiling via proximity ligation, sequencing); 10 mM Tris-HCl pH 7.5, 50 mM NaCl, 1 mM DTT, 4% glycerol, room temperature, 30 min; GST-TFs on glutathione beads, 16-mer random dsDNA library, 0.1% formaldehyde crosslink after washing; high values mean tight binding
# FLI1 = molecular target: T1, FLI1 (Homo sapiens, UniProt Q01543 1-452); conditions: protein: recombinant; tags: N-terminal GST; dsDNA, one strand shown
# T1 sequence: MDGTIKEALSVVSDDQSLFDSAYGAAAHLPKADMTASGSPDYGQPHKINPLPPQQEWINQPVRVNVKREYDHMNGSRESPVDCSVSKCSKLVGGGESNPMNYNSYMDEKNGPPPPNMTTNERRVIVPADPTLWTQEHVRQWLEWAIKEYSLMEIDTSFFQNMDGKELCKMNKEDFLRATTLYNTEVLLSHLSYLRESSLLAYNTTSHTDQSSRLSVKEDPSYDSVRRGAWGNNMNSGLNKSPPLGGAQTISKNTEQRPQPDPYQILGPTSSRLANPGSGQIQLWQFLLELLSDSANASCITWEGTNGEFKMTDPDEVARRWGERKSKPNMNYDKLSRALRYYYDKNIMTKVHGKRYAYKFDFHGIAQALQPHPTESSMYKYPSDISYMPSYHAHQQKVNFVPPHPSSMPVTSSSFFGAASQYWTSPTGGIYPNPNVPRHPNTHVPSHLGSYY
# Procedure, shortened: (§1)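 Human transcription factors fused to GST were expressed in yeast, captured on glutathione beads, given DNA barcodes and pooled with a GST-only negative control. Pools were incubated with 200 nmole of a 16-mer random double-stranded DNA library in Tris/NaCl/DTT/glycerol buffer at room temperature for 30 min. They were then washed, crosslinked with 0.1% formaldehyde, proximity-ligated (BsaI/T4 ligase, 1 h, 37 °C), PCR-amplified and sequenced on an Illumina NextSeq500. Binding signal is each 6-mer's read frequency for a factor divided by its frequency for the GST control.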
# ELK1 = molecular target: T2, ELK1 (Homo sapiens, UniProt P19419 1-428); conditions: protein: recombinant; tags: N-terminal GST; dsDNA, one strand shown
# T2 sequence: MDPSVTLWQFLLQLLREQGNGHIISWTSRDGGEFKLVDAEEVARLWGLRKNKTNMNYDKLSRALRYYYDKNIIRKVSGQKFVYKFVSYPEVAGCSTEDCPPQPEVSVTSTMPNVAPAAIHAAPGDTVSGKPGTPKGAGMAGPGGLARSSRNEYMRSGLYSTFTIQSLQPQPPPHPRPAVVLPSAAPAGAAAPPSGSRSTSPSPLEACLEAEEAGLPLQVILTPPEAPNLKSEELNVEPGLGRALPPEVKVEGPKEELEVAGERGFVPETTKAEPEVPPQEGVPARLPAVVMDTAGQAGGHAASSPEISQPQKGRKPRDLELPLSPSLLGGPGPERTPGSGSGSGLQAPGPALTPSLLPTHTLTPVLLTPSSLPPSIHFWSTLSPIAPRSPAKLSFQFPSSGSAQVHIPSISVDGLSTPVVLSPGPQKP
# Procedure, shortened: as §1
# GABPA = molecular target: T3, GABPA (Homo sapiens, UniProt Q06546 1-454); conditions: protein: recombinant; tags: N-terminal GST; dsDNA, one strand shown
# T3 sequence: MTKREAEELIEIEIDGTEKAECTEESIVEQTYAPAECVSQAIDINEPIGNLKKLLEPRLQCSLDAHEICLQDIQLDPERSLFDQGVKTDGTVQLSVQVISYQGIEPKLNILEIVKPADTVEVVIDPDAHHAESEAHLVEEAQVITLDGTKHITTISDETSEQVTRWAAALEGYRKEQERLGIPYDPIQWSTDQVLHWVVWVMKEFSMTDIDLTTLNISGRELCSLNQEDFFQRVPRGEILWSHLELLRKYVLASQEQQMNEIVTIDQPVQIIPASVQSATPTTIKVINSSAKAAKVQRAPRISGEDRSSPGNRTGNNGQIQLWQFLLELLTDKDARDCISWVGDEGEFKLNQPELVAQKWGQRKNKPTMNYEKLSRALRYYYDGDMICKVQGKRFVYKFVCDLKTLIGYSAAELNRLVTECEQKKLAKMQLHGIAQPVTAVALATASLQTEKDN
# Procedure, shortened: as §1
# ERG = molecular target: T4, ERG (Homo sapiens, UniProt P11308 1-479); conditions: protein: recombinant; tags: N-terminal GST; dsDNA, one strand shown
# T4 sequence: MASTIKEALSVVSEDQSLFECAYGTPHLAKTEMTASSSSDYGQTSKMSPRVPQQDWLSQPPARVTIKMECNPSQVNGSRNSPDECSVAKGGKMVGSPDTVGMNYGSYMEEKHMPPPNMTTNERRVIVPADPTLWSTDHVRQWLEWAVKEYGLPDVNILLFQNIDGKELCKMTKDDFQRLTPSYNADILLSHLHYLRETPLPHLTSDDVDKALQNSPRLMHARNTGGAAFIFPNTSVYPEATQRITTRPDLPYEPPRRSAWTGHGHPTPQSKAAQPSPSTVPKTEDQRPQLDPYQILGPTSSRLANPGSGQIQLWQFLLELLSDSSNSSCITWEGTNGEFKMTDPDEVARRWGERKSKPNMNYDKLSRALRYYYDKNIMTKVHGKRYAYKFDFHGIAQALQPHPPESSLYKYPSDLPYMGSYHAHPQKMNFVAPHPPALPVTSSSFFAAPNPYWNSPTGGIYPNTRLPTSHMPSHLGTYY
# Procedure, shortened: as §1
# ELF1 = ELF1 (Homo sapiens, UniProt P32519 1-619); conditions: protein: recombinant; tags: N-terminal GST; dsDNA, one strand shown
# Procedure, shortened: as §1
# EHF = molecular target: T5, EHF (Homo sapiens, UniProt Q9NZC4 1-300); conditions: protein: recombinant; tags: N-terminal GST; dsDNA, one strand shown
# T5 sequence: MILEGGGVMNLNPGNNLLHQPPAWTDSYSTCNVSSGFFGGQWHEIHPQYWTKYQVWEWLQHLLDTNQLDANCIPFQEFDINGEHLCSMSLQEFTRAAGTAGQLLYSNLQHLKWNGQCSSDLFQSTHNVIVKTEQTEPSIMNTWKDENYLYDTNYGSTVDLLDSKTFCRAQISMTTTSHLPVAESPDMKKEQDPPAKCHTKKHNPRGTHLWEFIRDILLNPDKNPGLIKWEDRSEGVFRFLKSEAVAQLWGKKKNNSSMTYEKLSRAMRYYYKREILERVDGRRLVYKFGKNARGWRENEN
# Procedure, shortened: as §1
# SPI1 = SPI1 (Homo sapiens, UniProt P17947 1-270); conditions: protein: recombinant; tags: N-terminal GST; dsDNA, one strand shown
# Procedure, shortened: as §1
# SPIB = SPIB (Homo sapiens, UniProt Q01892 1-262); conditions: protein: recombinant; tags: N-terminal GST; dsDNA, one strand shown
# Procedure, shortened: as §1
# ELK3 = molecular target: T6, ELK3 (Homo sapiens, UniProt P41970 1-407); conditions: protein: recombinant; tags: N-terminal GST; dsDNA, one strand shown
# T6 sequence: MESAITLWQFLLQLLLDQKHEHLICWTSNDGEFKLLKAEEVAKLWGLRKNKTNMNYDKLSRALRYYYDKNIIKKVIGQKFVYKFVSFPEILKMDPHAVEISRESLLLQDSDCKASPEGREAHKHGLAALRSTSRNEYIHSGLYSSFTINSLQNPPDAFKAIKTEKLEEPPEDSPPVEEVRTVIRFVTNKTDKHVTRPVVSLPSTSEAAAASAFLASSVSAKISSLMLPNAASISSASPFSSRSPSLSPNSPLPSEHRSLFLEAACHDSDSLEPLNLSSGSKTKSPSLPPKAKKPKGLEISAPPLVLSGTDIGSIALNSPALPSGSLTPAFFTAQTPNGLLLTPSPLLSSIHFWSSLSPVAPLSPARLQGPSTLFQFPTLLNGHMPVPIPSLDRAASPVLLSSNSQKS
# Procedure, shortened: as §1
# FEV = molecular target: T7, FEV (Homo sapiens, UniProt Q99581 1-238); conditions: protein: recombinant; tags: N-terminal GST; dsDNA, one strand shown
# T7 sequence: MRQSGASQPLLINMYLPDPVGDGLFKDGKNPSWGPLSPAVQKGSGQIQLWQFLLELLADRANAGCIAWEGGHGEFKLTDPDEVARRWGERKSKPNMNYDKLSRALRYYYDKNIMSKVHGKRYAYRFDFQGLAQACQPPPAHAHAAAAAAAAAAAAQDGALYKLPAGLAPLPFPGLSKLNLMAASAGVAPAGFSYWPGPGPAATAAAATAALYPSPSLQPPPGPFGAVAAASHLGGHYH
# Procedure, shortened: as §1
# ETV5 = ETV5 (Homo sapiens, UniProt P41161 1-510); conditions: protein: recombinant; tags: N-terminal GST; dsDNA, one strand shown
# Procedure, shortened: as §1
# HSF1 = HSF1 (Homo sapiens, UniProt Q00613 1-529); conditions: protein: recombinant; tags: N-terminal GST; chain copies: 3; dsDNA, one strand shown
# Procedure, shortened: as §1
# SPIC = molecular target: T8, SPIC (Homo sapiens, UniProt Q8N5J4 1-248); conditions: protein: recombinant; tags: N-terminal GST; dsDNA, one strand shown
# T8 sequence: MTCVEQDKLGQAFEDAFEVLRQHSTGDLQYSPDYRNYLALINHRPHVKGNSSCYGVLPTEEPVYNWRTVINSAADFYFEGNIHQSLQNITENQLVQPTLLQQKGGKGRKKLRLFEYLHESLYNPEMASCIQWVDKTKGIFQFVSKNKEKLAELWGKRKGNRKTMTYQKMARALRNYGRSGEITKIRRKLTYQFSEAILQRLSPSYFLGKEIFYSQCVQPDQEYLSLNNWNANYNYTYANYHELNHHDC
# Procedure, shortened: as §1
# ELF4 = ELF4 (Homo sapiens, UniProt Q99607 1-663); conditions: protein: recombinant; tags: N-terminal GST; dsDNA, one strand shown
# Procedure, shortened: as §1
# ELK4 = molecular target: T9, ELK4 (Homo sapiens, UniProt P28324-2 1-405); conditions: protein: recombinant; tags: N-terminal GST; dsDNA, one strand shown
# T9 sequence: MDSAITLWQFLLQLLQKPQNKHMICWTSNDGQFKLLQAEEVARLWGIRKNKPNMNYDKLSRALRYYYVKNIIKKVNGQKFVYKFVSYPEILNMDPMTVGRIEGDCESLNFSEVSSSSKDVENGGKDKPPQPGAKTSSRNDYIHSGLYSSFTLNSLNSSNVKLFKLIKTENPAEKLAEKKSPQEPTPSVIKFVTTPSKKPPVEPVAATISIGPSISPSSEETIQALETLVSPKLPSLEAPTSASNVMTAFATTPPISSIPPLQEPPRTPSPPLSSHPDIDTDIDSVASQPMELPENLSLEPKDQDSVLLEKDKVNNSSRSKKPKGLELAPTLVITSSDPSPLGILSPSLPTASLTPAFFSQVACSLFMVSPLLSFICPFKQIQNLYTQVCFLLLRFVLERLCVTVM
# Procedure, shortened: as §1
# ETV2 = molecular target: T10, ETV2 (Homo sapiens, UniProt O00321 1-342); conditions: protein: recombinant; tags: N-terminal GST; dsDNA, one strand shown
# T10 sequence: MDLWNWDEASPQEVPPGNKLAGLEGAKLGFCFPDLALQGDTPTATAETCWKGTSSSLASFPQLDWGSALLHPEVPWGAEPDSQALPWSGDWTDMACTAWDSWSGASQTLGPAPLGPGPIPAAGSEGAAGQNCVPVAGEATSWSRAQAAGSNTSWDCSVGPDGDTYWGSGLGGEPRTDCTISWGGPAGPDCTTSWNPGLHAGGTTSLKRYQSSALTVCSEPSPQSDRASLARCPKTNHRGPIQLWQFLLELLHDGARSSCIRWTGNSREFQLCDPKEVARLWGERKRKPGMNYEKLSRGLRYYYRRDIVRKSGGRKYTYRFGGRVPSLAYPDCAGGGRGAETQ
# Procedure, shortened: as §1
# ELF3 = molecular target: T11, ELF3 (Homo sapiens, UniProt P78545 1-371); conditions: protein: recombinant; tags: N-terminal GST; dsDNA, one strand shown
# T11 sequence: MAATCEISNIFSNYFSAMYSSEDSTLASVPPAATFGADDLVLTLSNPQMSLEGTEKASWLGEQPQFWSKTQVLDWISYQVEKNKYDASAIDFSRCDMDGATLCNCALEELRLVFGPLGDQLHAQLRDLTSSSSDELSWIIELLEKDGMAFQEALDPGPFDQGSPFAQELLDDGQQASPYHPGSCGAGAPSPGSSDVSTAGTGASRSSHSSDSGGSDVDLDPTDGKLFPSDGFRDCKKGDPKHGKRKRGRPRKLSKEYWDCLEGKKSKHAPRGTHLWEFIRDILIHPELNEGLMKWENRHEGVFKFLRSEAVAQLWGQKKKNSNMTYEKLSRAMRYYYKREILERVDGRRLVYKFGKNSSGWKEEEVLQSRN
# Procedure, shortened: as §1
# CRX = CRX (Homo sapiens, UniProt O43186 1-299); conditions: protein: recombinant; tags: N-terminal GST; dsDNA, one strand shown
# Procedure, shortened: as §1
# ETV1 = ETV1 (Homo sapiens, UniProt P50549 1-477); conditions: protein: recombinant; tags: N-terminal GST; dsDNA, one strand shown
# Procedure, shortened: as §1
# ELF1, sequence (P32519 whole entry): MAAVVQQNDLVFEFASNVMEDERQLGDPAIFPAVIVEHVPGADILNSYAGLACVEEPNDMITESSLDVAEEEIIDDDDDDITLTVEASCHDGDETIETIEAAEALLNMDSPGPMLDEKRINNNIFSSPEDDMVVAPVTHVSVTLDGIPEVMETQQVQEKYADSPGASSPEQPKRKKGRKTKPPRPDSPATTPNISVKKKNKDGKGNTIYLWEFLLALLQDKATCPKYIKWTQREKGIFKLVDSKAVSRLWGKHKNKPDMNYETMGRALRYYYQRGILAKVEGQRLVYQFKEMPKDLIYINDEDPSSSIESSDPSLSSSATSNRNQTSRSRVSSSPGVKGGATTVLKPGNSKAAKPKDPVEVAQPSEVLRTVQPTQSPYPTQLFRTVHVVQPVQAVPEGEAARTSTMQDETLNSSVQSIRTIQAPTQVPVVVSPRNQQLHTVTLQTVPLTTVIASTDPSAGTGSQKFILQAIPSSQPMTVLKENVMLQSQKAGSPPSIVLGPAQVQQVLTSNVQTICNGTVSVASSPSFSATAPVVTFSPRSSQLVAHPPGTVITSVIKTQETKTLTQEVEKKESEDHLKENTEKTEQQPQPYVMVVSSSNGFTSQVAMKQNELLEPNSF
# SPIB, sequence (Q01892 whole entry): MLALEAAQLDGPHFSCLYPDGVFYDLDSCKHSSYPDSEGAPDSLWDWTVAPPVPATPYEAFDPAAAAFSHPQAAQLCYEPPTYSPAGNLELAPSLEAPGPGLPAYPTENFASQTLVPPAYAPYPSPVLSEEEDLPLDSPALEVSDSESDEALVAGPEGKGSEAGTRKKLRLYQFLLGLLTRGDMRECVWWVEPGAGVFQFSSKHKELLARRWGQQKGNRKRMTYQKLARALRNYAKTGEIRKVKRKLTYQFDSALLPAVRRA
# ETV1, sequence (P50549 whole entry): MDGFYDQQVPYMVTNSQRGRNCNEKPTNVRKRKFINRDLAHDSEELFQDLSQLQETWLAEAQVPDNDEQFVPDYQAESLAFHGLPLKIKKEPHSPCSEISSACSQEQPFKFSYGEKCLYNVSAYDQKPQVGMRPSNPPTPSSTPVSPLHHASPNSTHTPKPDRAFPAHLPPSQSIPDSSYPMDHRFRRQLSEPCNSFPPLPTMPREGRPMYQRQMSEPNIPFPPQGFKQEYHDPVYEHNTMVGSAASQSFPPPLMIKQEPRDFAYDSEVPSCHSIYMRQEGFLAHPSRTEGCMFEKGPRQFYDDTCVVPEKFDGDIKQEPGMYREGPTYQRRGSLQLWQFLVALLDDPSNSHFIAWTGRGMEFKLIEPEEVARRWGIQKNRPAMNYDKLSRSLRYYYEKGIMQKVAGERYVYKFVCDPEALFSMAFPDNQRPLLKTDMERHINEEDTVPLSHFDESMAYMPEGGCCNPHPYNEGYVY
# HSF1, sequence (Q00613 whole entry): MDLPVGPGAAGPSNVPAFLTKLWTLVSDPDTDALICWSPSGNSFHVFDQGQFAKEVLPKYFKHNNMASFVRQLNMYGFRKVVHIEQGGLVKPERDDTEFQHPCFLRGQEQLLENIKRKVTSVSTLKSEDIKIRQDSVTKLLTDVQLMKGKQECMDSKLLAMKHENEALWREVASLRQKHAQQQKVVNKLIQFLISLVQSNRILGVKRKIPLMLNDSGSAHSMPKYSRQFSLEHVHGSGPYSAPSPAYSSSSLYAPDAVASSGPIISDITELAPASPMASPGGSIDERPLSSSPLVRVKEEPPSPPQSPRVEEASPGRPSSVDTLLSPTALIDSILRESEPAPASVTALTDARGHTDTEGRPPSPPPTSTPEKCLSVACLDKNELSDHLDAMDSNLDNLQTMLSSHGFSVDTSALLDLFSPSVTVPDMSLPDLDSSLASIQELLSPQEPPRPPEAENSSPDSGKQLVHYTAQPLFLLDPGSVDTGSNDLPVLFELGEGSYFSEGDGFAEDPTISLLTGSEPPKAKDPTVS
# ETV5, sequence (P41161 whole entry): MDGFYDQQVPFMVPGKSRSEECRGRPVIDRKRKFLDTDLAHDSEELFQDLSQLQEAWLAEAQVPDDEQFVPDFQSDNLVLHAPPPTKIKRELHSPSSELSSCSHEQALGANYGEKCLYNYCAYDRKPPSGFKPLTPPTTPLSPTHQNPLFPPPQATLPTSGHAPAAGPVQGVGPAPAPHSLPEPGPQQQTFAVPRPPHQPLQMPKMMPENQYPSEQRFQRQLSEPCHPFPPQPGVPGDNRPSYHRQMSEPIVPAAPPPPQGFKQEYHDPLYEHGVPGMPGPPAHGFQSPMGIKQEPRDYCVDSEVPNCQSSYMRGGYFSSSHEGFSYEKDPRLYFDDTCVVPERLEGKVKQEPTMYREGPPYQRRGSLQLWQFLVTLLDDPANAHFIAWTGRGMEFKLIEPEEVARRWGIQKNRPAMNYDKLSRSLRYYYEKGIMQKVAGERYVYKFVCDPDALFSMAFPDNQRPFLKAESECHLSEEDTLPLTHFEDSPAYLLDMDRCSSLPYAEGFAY
# CRX, sequence (O43186 whole entry): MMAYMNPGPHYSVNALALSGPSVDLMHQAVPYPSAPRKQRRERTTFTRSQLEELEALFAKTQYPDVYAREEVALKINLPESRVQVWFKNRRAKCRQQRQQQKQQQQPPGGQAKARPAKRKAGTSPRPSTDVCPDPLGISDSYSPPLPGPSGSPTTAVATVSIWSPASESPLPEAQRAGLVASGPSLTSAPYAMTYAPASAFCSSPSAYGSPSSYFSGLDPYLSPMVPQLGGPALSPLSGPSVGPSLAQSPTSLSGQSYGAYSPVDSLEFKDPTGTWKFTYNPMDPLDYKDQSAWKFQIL
# ELF4, sequence (Q99607 whole entry): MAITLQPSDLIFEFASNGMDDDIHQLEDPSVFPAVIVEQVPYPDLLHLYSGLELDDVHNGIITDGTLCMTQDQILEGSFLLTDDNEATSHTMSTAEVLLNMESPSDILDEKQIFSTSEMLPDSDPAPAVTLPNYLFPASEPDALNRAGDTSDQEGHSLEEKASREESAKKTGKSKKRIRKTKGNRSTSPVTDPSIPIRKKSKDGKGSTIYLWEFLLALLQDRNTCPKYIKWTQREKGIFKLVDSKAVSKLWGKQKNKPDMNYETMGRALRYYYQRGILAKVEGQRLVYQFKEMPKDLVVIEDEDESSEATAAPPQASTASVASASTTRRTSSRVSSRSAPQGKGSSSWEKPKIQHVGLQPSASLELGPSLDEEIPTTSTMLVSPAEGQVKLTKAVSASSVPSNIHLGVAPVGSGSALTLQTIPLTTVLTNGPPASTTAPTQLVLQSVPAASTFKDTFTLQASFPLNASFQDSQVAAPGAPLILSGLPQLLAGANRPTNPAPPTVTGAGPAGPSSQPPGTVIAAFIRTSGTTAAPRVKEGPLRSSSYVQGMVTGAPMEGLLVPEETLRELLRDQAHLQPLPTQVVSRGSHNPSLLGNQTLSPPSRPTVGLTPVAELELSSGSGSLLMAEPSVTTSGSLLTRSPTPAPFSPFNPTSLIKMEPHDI
sequence,measurement,setting,value
CGTTTT,binding signal,FLI1,"1.16 fold enrichment (6-mer frequency, TF over GST control)"
same,binding signal,ELK1,"1.16 fold enrichment (6-mer frequency, TF over GST control)"
same,binding signal,GABPA,"1.34 fold enrichment (6-mer frequency, TF over GST control)"
same,binding signal,ERG,"1.36 fold enrichment (6-mer frequency, TF over GST control)"
same,binding signal,ELF1,"1.17 fold enrichment (6-mer frequency, TF over GST control)"
same,binding signal,EHF,"1.27 fold enrichment (6-mer frequency, TF over GST control)"
same,binding signal,SPI1,"1.29 fold enrichment (6-mer frequency, TF over GST control)"
same,binding signal,SPIB,"1.32 fold enrichment (6-mer frequency, TF over GST control)"
same,binding signal,ELK3,"1.12 fold enrichment (6-mer frequency, TF over GST control)"
same,binding signal,FEV,"1.19 fold enrichment (6-mer frequency, TF over GST control)"
same,binding signal,ETV5,"1.21 fold enrichment (6-mer frequency, TF over GST control)"
same,binding signal,HSF1,"1.12 fold enrichment (6-mer frequency, TF over GST control)"
same,binding signal,SPIC,"1.29 fold enrichment (6-mer frequency, TF over GST control)"
same,binding signal,ELF4,"1.16 fold enrichment (6-mer frequency, TF over GST control)"
same,binding signal,ELK4,"1.22 fold enrichment (6-mer frequency, TF over GST control)"
same,binding signal,ETV2,"1.35 fold enrichment (6-mer frequency, TF over GST control)"
same,binding signal,ELF3,"1.08 fold enrichment (6-mer frequency, TF over GST control)"
same,binding signal,CRX,"1.04 fold enrichment (6-mer frequency, TF over GST control)"
same,binding signal,ETV1,"1.17 fold enrichment (6-mer frequency, TF over GST control)"
